Laboratory results from PubChem BioAssay (NCI).
Several values for one entry are separate records, joined by “and”; a condition that tells them apart may be missing. Equal entries are not always repeated. The panel holds about 83,000 compounds, 20% with a hit somewhere; the sample as a whole holds those more often.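 Compound tested at a single concentration for 48 hours in 96-well plates; a percent growth value below 10 was scored as active.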 A structure can be active in one record and inactive in another. Activity calls are given as the source filed them.

What was measured:
Experiment in all cases: NCI-60 one-dose screen, 48 h (100 = growth as untreated, 0 = no growth, -100 = all killed)
Details in all cases: 10 µM unless noted
NCI-H23 lung = tested on: NCI-H23 lung
NCI-H226 lung = tested on: NCI-H226 lung
NCI-H322M lung = tested on: NCI-H322M lung
HOP-62 NSCLC = tested on: HOP-62 NSCLC
NCI-H460 lung = tested on: NCI-H460 lung
HOP-92 NSCLC = tested on: HOP-92 NSCLC
NCI-H522 lung = tested on: NCI-H522 lung
A549/ATCC NSCLC = tested on: A549/ATCC NSCLC
786-0 renal = tested on: 786-0 renal
COLO 205 colon = tested on: COLO 205 colon
DU-145 prostate = tested on: DU-145 prostate
K-562 leukemia = tested on: K-562 leukemia
MALME-3M melanoma = tested on: MALME-3M melanoma
MDA-MB-231 breast = tested on: MDA-MB-231 breast
RXF 393 renal = tested on: RXF 393 renal
SF-268 CNS = tested on: SF-268 CNS
SF-295 CNS = tested on: SF-295 CNS
SF-539 CNS = tested on: SF-539 CNS
UACC-257 melanoma = tested on: UACC-257 melanoma
M14 melanoma = tested on: M14 melanoma

Row | SMILES | growth (NCI-H23 lung) | growth (NCI-H226 lung) | growth (NCI-H322M lung) | growth (HOP-62 NSCLC) | growth (NCI-H460 lung) | growth (HOP-92 NSCLC) | growth (NCI-H522 lung) | growth (A549/ATCC NSCLC) | growth (786-0 renal) | growth (COLO 205 colon) | growth (DU-145 prostate) | growth (K-562 leukemia) | growth (MALME-3M melanoma) | growth (MDA-MB-231 breast) | growth (RXF 393 renal) | growth (SF-268 CNS) | growth (SF-295 CNS) | growth (SF-539 CNS) | growth (UACC-257 melanoma) | growth (M14 melanoma)
1 | O=C(O)CN(CCN(CC(=O)O)CC(=O)O)CCN(CC(=O)O)CC(=O)O | -19% (active) and 104% (inactive) and 110% (inactive) | 15.7% (inactive) and 98.6% (inactive) and 90.3% (inactive) | -3.44% (active) and 107% (inactive) and 116% (inactive) | -75.5% (active) and 97.4% (inactive) and 99.5% (inactive) | -51.4% (active) and 119% (inactive) | 103% (inactive) and 102% (inactive) | -27.9% (active) and 107% (inactive) and 88.5% (inactive) | -85.5% (active) and 106% (inactive) and 98.9% (inactive) | -20.3% (active) and 102% (inactive) and 105% (inactive) | 23% (inactive) and 91.5% (inactive) and 104% (inactive) | -12.6% (active) and 114% (inactive) and 106% (inactive) | 4.41% (active) and 114% (inactive) and 103% (inactive) | -4.09% (active) and 112% (inactive) and 102% (inactive) | 35.8% (inactive) and 100% (inactive) and 90.7% (inactive) | -19.3% (active) and 108% (inactive) and 109% (inactive) | 1.46% (active) and 114% (inactive) and 105% (inactive) | -23.9% (active) and 112% (inactive) and 105% (inactive) | -42.7% (active) and 104% (inactive) | 0.783% (active) and 105% (inactive) and 102% (inactive) | 18.2% (inactive) and 88.8% (inactive) and 102% (inactive)
2 | CC1=C(/C=C/C(C)=C/C=C/C(C)=C/C(=O)O)C(C)(C)CCC1 | 86.6% (inactive) and 96.1% (inactive) and 98.3% (inactive) | 93% (inactive) and 92.1% (inactive) and 88.2% (inactive) | 94.2% (inactive) and 101% (inactive) | 73% (inactive) and 75.4% (inactive) | 91.2% (inactive) and 91.7% (inactive) and 90.6% (inactive) | 66.8% (inactive) and 77% (inactive) and 26.4% (inactive) | 64.8% (inactive) and 79.3% (inactive) | 73.4% (inactive) and 88.2% (inactive) and 80.3% (inactive) | 96.6% (inactive) and 85.6% (inactive) and 102% (inactive) | 108% (inactive) and 93.2% (inactive) and 145% (inactive) | 103% (inactive) and 83.3% (inactive) | 108% (inactive) and 89.5% (inactive) | 69.1% (inactive) and 35.6% (inactive) and 70.6% (inactive) | 78.1% (inactive) and 82.2% (inactive) and 85.1% (inactive) | 94.2% (inactive) and 89.6% (inactive) and 91.3% (inactive) | 91.7% (inactive) and 92.9% (inactive) and 101% (inactive) | 69.3% (inactive) and 88.1% (inactive) and 114% (inactive) | 88.7% (inactive) and 62.2% (inactive) and 86.1% (inactive) | 94.7% (inactive) and 82.5% (inactive) and 93.9% (inactive) | 109% (inactive) and 95.3% (inactive) and 91.5% (inactive)
3 | COc1cc(C(=O)c2ccc3c(c2)OCO3)cc(OC)c1OC | 49.2% (inactive) and 40.8% (inactive) | 52.4% (inactive) and 72.9% (inactive) | 41% (inactive) and 55.4% (inactive) | 38.8% (inactive) and 41.6% (inactive) | 14.3% (inactive) and 10.9% (inactive) | 37.9% (inactive) and 62.8% (inactive) | 44.6% (inactive) and -30.4% (active) | 33.9% (inactive) and 34.9% (inactive) | 56.2% (inactive) and 46% (inactive) | 19.2% (inactive) and 20.8% (inactive) | 10.4% (inactive) and 27.7% (inactive) | 10.7% (inactive) | 14.5% (inactive) and 34.1% (inactive) | 53.2% (inactive) and 47.4% (inactive) | 28.3% (inactive) and 4.22% (active) | 37.3% (inactive) and 40.6% (inactive) | 9.91% (active) and 9.21% (active) | 18.4% (inactive) and -1.47% (active) | 18.6% (inactive) and 49.4% (inactive) | 21% (inactive) and 19.9% (inactive)
4 | Cc1cc(C)c(N)c(Br)c1 | 101% (inactive) and 83.8% (inactive) | 106% (inactive) | 130% (inactive) and 105% (inactive) | 92.6% (inactive) and 165% (inactive) | 114% (inactive) and 101% (inactive) | 82.2% (inactive) | 95.2% (inactive) and 87.9% (inactive) | 104% (inactive) and 106% (inactive) | 102% (inactive) and 93.6% (inactive) | 102% (inactive) and 105% (inactive) | 122% (inactive) and 109% (inactive) | 107% (inactive) and 96.5% (inactive) | 105% (inactive) and 95.4% (inactive) | 112% (inactive) and 98.8% (inactive) | 116% (inactive) and 103% (inactive) | 105% (inactive) and 103% (inactive) | 127% (inactive) and 110% (inactive) | 108% (inactive) and 92.9% (inactive) | 106% (inactive) and 105% (inactive) | 103% (inactive)
5 | ClC/C=C/CSc1ncnc2nc[nH]c12 | 101% (inactive) and 102% (inactive) | 98.9% (inactive) and 123% (inactive) | 110% (inactive) | 91.9% (inactive) and 108% (inactive) | 105% (inactive) and 106% (inactive) | 104% (inactive) | 102% (inactive) and 77.3% (inactive) | 101% (inactive) and 104% (inactive) | 106% (inactive) and 102% (inactive) | 109% (inactive) and 116% (inactive) | 110% (inactive) and 116% (inactive) | 82.1% (inactive) and 73.3% (inactive) | 116% (inactive) and 95.9% (inactive) | 109% (inactive) and 96.3% (inactive) | 109% (inactive) and 141% (inactive) | 103% (inactive) and 119% (inactive) | 101% (inactive) and 117% (inactive) | 101% (inactive) and 103% (inactive) | 118% (inactive) and 104% (inactive) | 104% (inactive) and 103% (inactive)
6 | COc1cc(/C=N/Nc2nc3c([nH]2)c(=O)n(C)c(=O)n3C)ccc1O | 93.6% (inactive) and 111% (inactive) | 103% (inactive) and 113% (inactive) | 101% (inactive) and 105% (inactive) | 105% (inactive) and 102% (inactive) | 109% (inactive) and 111% (inactive) | 102% (inactive) | 87.8% (inactive) and 95.7% (inactive) | 105% (inactive) and 97.8% (inactive) | 95.7% (inactive) and 112% (inactive) | 119% (inactive) and 126% (inactive) | 114% (inactive) | 91.4% (inactive) and 106% (inactive) | 88.5% (inactive) and 97.9% (inactive) | 96.4% (inactive) and 107% (inactive) | 122% (inactive) and 123% (inactive) | 104% (inactive) and 109% (inactive) | 115% (inactive) and 118% (inactive) | 89.9% (inactive) and 104% (inactive) | 102% (inactive) and 110% (inactive) | 102% (inactive) and 108% (inactive)
7 | CC1=CCC2CC1C2(C)C (stereo not given) | 80.7% (inactive) and 93.5% (inactive) | 101% (inactive) and 97.7% (inactive) | 92.4% (inactive) and 94.8% (inactive) | 82.8% (inactive) and 68.9% (inactive) | 106% (inactive) and 102% (inactive) | 75.5% (inactive) and 121% (inactive) | 92.9% (inactive) and 39.9% (inactive) | 94.3% (inactive) and 83.6% (inactive) | 101% (inactive) and 98.6% (inactive) | 89.2% (inactive) and 103% (inactive) | 98.6% (inactive) and 112% (inactive) | 102% (inactive) and 98.4% (inactive) | 101% (inactive) and 127% (inactive) | 95.8% (inactive) and 96.9% (inactive) | 102% (inactive) and 71% (inactive) | 115% (inactive) and 94.1% (inactive) | 94.2% (inactive) and 106% (inactive) | 102% (inactive) | -8.84% (active) and 108% (inactive) | 98.3% (inactive) and 90.3% (inactive)
8 | Nc1n[nH]c(=S)n1-c1ccc(Cl)cc1 | 95.9% (inactive) | 93.9% (inactive) | 98.7% (inactive) | 94.5% (inactive) | 99.6% (inactive) | 85.9% (inactive) | 97.2% (inactive) | 100% (inactive) | 93.7% (inactive) | 117% (inactive) | 108% (inactive) | 102% (inactive) | 102% (inactive) | 112% (inactive) | 96.7% (inactive) | 100% (inactive) | 148% (inactive) | 93% (inactive) | 93.5% (inactive) | 101% (inactive)
